According to PubChem BioAssay (EPA / NIEHS):
Results filed as inconclusive are left out. Calls of active or inactive are those of the source. Rule for the calls: active = hit-call score of the fitted dose curve at least 0.9, where 1 is the maximum; inconclusive = response in the unintended direction; inactive = score below 0.9.

What follows are compounds tested against Nucleoli Translocation, AR (gene 367) (UniProt P10275) (assay: UPITT_HCI_U2OS_AR_TIF2_Nucleoli_Agonist: University of Pittsburgh U2OS Androgen Receptor-Transcriptional Intermediary Factor 2 (AR-TIF2) Agonism High Content Imaging Assay for Nucleoli Translocation (AID 2283998)).
Nucleoli Translocation, AR (gene 367), sequence (P10275 whole entry, looked up, the tested form may be a part): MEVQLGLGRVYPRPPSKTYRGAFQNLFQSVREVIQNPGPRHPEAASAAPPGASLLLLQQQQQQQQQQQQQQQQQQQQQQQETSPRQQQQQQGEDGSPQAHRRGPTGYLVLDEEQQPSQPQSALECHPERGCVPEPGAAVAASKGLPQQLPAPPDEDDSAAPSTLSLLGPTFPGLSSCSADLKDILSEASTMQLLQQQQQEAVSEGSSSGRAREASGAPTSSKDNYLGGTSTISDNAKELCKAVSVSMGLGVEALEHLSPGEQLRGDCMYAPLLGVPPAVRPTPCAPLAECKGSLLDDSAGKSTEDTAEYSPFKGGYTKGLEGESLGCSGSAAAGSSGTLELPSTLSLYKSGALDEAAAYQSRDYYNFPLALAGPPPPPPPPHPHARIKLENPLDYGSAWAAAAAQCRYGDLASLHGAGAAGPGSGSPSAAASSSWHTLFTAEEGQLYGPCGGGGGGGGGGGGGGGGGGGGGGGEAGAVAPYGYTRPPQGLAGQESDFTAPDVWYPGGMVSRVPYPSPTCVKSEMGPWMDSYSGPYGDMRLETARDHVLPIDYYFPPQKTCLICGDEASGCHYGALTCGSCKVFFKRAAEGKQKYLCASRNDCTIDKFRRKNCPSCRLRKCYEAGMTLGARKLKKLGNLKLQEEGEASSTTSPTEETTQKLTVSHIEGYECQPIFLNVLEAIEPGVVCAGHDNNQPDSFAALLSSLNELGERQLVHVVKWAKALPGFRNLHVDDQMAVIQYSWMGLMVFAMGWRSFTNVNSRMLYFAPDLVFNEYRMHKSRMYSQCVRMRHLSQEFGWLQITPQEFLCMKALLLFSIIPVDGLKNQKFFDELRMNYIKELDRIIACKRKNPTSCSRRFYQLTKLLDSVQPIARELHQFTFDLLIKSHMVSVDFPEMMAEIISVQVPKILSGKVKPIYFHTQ
Text: UPITT_AR_TIF2_PPIB is a cell-based, high-content imaging assay that uses U2OS, a human osteosarcoma cell line, expressing a human androgen receptor fused to red fluorescent protein and the coactivator TIF2 fused to green fluorescent protein. UPITT_HCI_U2OS_AR_TIF2_Nucleoli_Agonist is one of four assay components measured from the UPITT_AR_TIF2_PPIB assay. It is designed to make measurements of red fluorescence localized in the nucleolar region of the cell nucleus as detected with high-content fluorescent imaging.Data from the assay component UPITT_HCI_U2OS_AR_TIF2_Nucleoli_Agonist was analyzed into 1 assay endpoint. This assay endpoint, UPITT_HCI_U2OS_AR_TIF2_Nucleoli_Agonist, was analyzed in the positive analysis fitting direction relative to DMSO as the baseline of activity. Using a type of binding reporter, measures of receptor for gain-of-signal activity can be used to understand the binding at the pathway-level as it relates to the gene AR.
Daughter plates containing 2 uL of 10 mM compounds in DMSO were prepared and replicated from the 384-well Library of Pharmacologically Active Compounds (LOPAC) master plates using the Bravo outfitted with a 384-well transfer head. Aluminum adhesive plate seals were applied with an Abgene Seal-IT 100 (Rochester, NY) plate sealer, and the plates were stored at -20 C in a Matrical MatriMinistore (Spokane, WA) automated compound storage and retrieval system. For screening, LOPAC daughter plates were withdrawn from -20C storage, thawed to ambient temperature, centrifuged 1-2 min at 50 g, and the plate seals were removed before the transfer of 98 uL of serum-free tissue culture medium (SFM) into wells using the BioTek Microflo liquid handler (BioTek, Winooski, VT) to generate a 200 uM intermediate stock concentration of library compounds (2.0% DMSO). The diluted compounds were mixed by repeated aspiration and dispensation using a 384-well P30 dispensing head on the Evolution P3 (EP3) liquid handling platform (PerkinElmer, Waltham, MA) and then 5 uL of diluted compounds was transferred to the wells of assay plates. In the LOPAC screen, compounds were individually tested at a final concentration of 20 uM (0.2% DMSO). After the diluted compounds had been transferred from the daughter plates to the primary HCS assay plates, aluminum adhesive plate seals were applied and the diluted daughter plates were stored frozen at -20C. To confirm active compounds identified in the primary screen, we withdrew the LOPAC daughter plates containing the 200 uM intermediate concentration of library compounds (2.0% DMSO) from -20C storage, thawed them to ambient temperature, centrifuged them for 1-2 min at 50 g, and removed the plate seals. A work list was generated to direct the Multiprobe Janus liquid handling platform (PerkinElmer) to cherry pick 75 uL from the wells of the diluted daughter plates that were flagged active in the primary screen and to reformat these into a 384-well plate hit confirmation daughter plate. Five microliters of primary HCS active compounds was then transferred into triplicate wells of assay plates using a 384-well P30 dispensing head on the Evolution P3 (EP3) liquid handling platform (PerkinElmer). […] Daughter plates containing 2 uL of the serially diluted compounds in DMSO were prepared and replicated from the 384-well serial dilution master plates using the Bravo outfitted with a 384-well transfer head. Aluminum adhesive plate seals were applied and plates were stored at -20C. For testing in the bioassays, daughter plates were withdrawn from -20C storage, thawed to ambient temperature, centrifuged for 1-2 min at 50 g, and the plate seals were removed before the transfer of 38 uL of SFM into wells using the BioTek Microflo liquid handler (BioTek) to generate an intermediate stock concentration of library compounds ranging from 1.95 to 500 uM (5.0% DMSO). […]

Row | Structure (SMILES) | outcome | AC50
1 | O=C(N[C@H]1CN2CCC1CC2)c1cc2ccoc2cn1 | inactive | 
2 | c1ccc(-c2ccccc2)cc1 | inactive | 
3 | CC1=C2C[C@H]3[C@@H](CC=C4C[C@@H](O)CC[C@@]43C)[C@@H]2CC[C@]12O[C@@H]1C[C@H](C)CN[C@H]1[C@H]2C | inactive | 
4 | C=CC(=O)NCNC(=O)C=C | inactive | 
5 | c1cc2ccc3cccc4ccc(c1)c2c34 | inactive | 
6 | Cc1ccccc1CO[C@@H]1C[C@@]2(C(C)C)CC[C@]1(C)O2 | inactive | 
7 | O=C(NC(=O)c1c(F)cccc1F)Nc1cc(Cl)c(OC(F)(F)C(F)F)c(Cl)c1 | inactive | 
8 | CCC(=O)O[C@H]1CC[C@H]2[C@@H]3CCC4=CC(=O)CC[C@]4(C)[C@H]3CC[C@]12C |  | 0.00109 µM (active)
9 | NS(=O)(=O)C(F)(F)C(F)(F)C(F)(F)C(F)(F)C(F)(F)C(F)(F)C(F)(F)C(F)(F)F |  | 30.9 µM (active)
10 | CCOC(=O)C(O)(c1ccc(Cl)cc1)c1ccc(Cl)cc1 |  | 50 µM (active)
